Compound activity from PubChem.
A selection: hits, their analogues and other compounds. The true share with any hit is near 2.5%.
MEKK3 PB1 HTS – modulators (inhibitors or enhancers) of MEK5 binding to human MEKK3 PB1 domain; Q99759; bead-based flow cytometry, Alexa488-MEK5 binding to MEKK3; actives lie on both sides; 0 = blocked by unlabeled MEK5, 100 = vehicle; binding response (% of control), % at 10 µM; actives 1.4% (n = 290,000); AID 1529;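 active = binding response more than 3 SD above or below the average of its plate-row segment, actives on both sides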;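 also: Alexa488 bead fluorescence after subtracting the streptavidin-only scavenger bead signal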
GRK2 aptamer HTS – inhibitors of human GRK2 displacing RNA aptamer | bead flow cytometry, FAM-aptamer displacement from GRK2 | inhibition of aptamer binding, % at 10 µM | actives 0.59% (n = 330,000) | AID 488847 | P25098;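 active = inhibition of aptamer binding above 40%, roughly 3 SD of noise, on plates passing a quality check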;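 also: median bead fluorescence of bound FAM aptamer so fluorescent compounds give negative values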
Target sequence (P25098 whole entry, looked up): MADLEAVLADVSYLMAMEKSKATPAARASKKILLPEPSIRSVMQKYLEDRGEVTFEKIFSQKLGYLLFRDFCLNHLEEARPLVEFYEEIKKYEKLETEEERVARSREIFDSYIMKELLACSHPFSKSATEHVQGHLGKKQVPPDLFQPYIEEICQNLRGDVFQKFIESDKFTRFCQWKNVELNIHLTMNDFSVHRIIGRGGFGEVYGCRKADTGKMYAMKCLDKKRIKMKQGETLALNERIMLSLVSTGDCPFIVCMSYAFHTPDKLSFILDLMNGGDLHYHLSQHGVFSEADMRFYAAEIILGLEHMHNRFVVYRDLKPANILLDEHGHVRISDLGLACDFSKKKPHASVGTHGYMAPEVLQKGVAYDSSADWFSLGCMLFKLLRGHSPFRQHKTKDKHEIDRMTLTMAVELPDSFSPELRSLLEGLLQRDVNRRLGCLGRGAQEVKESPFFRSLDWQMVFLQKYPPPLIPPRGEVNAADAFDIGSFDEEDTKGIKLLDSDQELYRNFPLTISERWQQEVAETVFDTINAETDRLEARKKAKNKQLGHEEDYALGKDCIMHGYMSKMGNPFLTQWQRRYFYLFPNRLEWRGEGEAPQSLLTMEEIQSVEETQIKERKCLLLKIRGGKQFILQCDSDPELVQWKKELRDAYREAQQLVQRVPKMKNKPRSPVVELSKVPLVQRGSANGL
MEKK2mut PB1 HTS – signal of MEK5 binding to mutant human MEKK2 PB1 domain | percent response, % at 10 µM | actives 0.35% (n = 290,000) | bead flow cytometry, Alexa488-MEK5 binding to MEKK2 mutant | AID 1530; in the data active = percent response above about 24%, passing the limit was not always enough
MEKK2wt PB1 HTS – raises or lowers MEK5 binding to wildtype human MEKK2 PB1 domain; Q9Y2U5; bead flow cytometry, Alexa488-MEK5 binding to MEKK2 WT; actives lie on both sides; binding response (% of control), % at 10 µM; actives 1.1% (n = 290,000); AID 1531; in the data active = binding response below about 67% or above about 130%
GRK2 inh confirm – human GRK2 inhibition confirmation, cherry pick 1 | shares compounds with GRK2 aptamer HTS | bead-bound GRK2, FAM-aptamer displacement, flow cytometry | aptamer displacement, % at 10 µM | actives 4% (n = 2,000) | AID 504451;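 active = aptamer displacement above 40%, near three times the noise of non-fluorescent compounds, on plates passing quality checks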;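 also: negative values mostly reflect intrinsic compound fluorescence rather than true enhancement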
FAM quench CP1 – counter-screen for GRK2 aptamer inhibitors: fluorescent aptamer quenchers | shares compounds with GRK2 aptamer HTS | Carboxyfluorescein RNA aptamer on beads, flow cytometry quenching; active compounds read low | fluorescence response (% of DMSO), % at 10 µM | 2,000 tested, under 10 active;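 active = compounds that quench the bead-bound fluorescent RNA probe, cutting fluorescence to under half of the solvent control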;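 also: counterscreen run without GRK2 so only probe quenching by compound is measured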
GRK2 CP2 – confirmation of human GRK2 inhibitors binding RNA aptamer site; shares compounds with GRK2 aptamer HTS; bead-bound GRK2, FAM-aptamer displacement, flow cytometry; inhibition of aptamer binding, % at 10 µM; 360 tested, under 10 active; AID 504782;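 active = inhibition of aptamer binding above 40%, about triple the noise seen with nonglowing compounds, on plates passing quality control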;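 also: negative values mostly come from compounds that fluoresce themselves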
FAM quench SP – quenches fluorescent RNA aptamer, GRK2 hit artifact. shares compounds with GRK2 aptamer HTS. carboxyfluorescein RNA aptamer beads, flow cytometry quenching; active compounds read low. fluorescence response vs DMSO, % at 10 µM. 360 tested, under 10 active. AID 588494;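 active = response vs DMSO under 50%, meaning signal dropped by over half, treated as fluorescence quencher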;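 also: labelled aptamer on streptavidin beads without GRK2 as a quench counter-screen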
Of the large screens only hits and unclear results are named; the others gave an inactive call (follow-up assays come after a bar, where shown).

Cc1ccc(-c2noc(COC(=O)c3ccco3)n2)cc1	none (no result: MEKK3 PB1 HTS, MEKK2mut PB1 HTS, MEKK2wt PB1 HTS)
O=C(COC(=O)Cc1ccsc1)Nc1ccc(Br)cc1	none (no result: MEKK3 PB1 HTS, MEKK2mut PB1 HTS, MEKK2wt PB1 HTS)
CCOC(=O)C(NC(C)=O)C(=O)Nc1ccc(C)cc1C (stereo not given)	GRK2 aptamer HTS 50 | GRK2 inh confirm inactive | FAM quench CP1 inactive
COc1ccc(-c2noc(-c3ccccc3C(=O)Nc3cccnc3)n2)cc1OC	none
OCC1CCN(Cc2cn(Cc3ccccc3)nc2-c2cc3ccccc3o2)CC1	none
COc1ccccc1NC(=O)CC1CCCC1	GRK2 aptamer HTS 61 | GRK2 inh confirm inactive | FAM quench CP1 inactive
Cc1ccc(N2C(=O)C3C(C2=O)N2CCCN2C3c2ccccc2)cc1C (stereo not given)	none
CCC(=O)N1CCc2cc(S(=O)(=O)CCC(=O)NCc3cccc(OC)c3)ccc21	none
COc1ccccc1N1CCN(C(=O)CN(C2CCCCC2)S(C)(=O)=O)CC1	GRK2 aptamer HTS 47 | GRK2 inh confirm inactive | FAM quench CP1 inactive
CCOc1ccc(-n2nc(C(=O)NC3CCCCC3)c3ccccc3c2=O)cc1	GRK2 aptamer HTS 81 | GRK2 inh confirm inactive | FAM quench CP1 inactive
Cc1cc(C(=O)OCC(=O)Nc2cccc(S(N)(=O)=O)c2)c(C)o1	none (no result: MEKK3 PB1 HTS, MEKK2mut PB1 HTS, MEKK2wt PB1 HTS)
Cc1cccc(NS(=O)(=O)c2ccc3[nH]c(=O)[nH]c3c2)c1C	none
O=C(NCCCN1CCN(c2cccc(Cl)c2)CC1)C1(S(=O)(=O)c2ccc(Cl)cc2)CC1	none | GRK2 inh confirm inactive | FAM quench CP1 inactive
COc1cc(/C=N/Nc2ccc(C(=O)O)cc2)ccc1O	GRK2 aptamer HTS 41 | GRK2 inh confirm inactive | FAM quench CP1 inactive
COc1cccc(C(N)=O)c1OC(=O)Cc1ccccc1F	none
CCOc1ccc(NS(=O)(=O)c2ccc3[nH]c(=O)[nH]c3c2)cc1	GRK2 aptamer HTS 50 | GRK2 inh confirm inactive | FAM quench CP1 inactive
CCC(=O)Nc1c2c(nn1-c1ccc(F)cc1)CS(=O)(=O)C2	none
COc1ccccc1NC(=O)CSc1nncn1-c1ccccc1	none
O=C(CCc1nnc(-c2ccc3c(c2)OCO3)o1)NC(c1cccnc1)C(F)(F)F (stereo not given)	none
Cc1ccc(C)c(NC(=O)CN(C)C(=O)CC2OC(=O)c3ccccc32)c1 (stereo not given)	none (no result: MEKK3 PB1 HTS, MEKK2mut PB1 HTS, MEKK2wt PB1 HTS)
CC(C)c1nnc(NC(=O)C2CCCN2C(=O)Nc2cccc(Cl)c2)s1 (stereo not given)	none
COC(=O)CSc1nc2ccccn2c(=O)c1C=O	none
C#CCOCCOCCOCCNc1nc(N2CCN(C(=O)C([C@@H](C)CC)n3cc(C(N)CC(C)C)nn3)CC2)nc(N2CCN(C(=O)[C@H](CCC(=O)O)n3cc(C(N)Cc4ccc(O)cc4)nn3)CC2)n1 (stereo not given in full)	none
COc1ccc(CNC(=O)c2cc(-c3ccncc3)nc3c(C)cc(C)cc23)cc1OC	none
COc1cc(C(CCN2CCCCC2)c2c(OC)cc(OC)c3c(-c4ccccc4)cc(=O)oc23)cc(OC)c1OC (stereo not given)	none (no result: GRK2 aptamer HTS)
O=C(NCc1ccccc1F)c1ccc2c(c1)OCCO2	none
COc1ccc(OCC(=O)N2CCN(c3nnc(-c4ccc(C)cc4)c4ccccc34)CC2)cc1	GRK2 aptamer HTS 54 | GRK2 inh confirm inactive | FAM quench CP1 inactive
COC(=O)N/N=C(C)/C=C/c1ccccc1	none
Nc1nc(NCCO)nc(NCc2ccccc2)c1[N+](=O)[O-]	GRK2 aptamer HTS 97.0 | GRK2 inh confirm inactive | FAM quench CP1 inactive
CCOC(=O)c1cccc(NC(=O)c2ccc(-n3cnnn3)cc2)c1	none (no result: MEKK3 PB1 HTS, MEKK2mut PB1 HTS, MEKK2wt PB1 HTS) | GRK2 inh confirm inactive | FAM quench CP1 inactive
COc1ccc(N(C)S(=O)(=O)c2cccc(C(=O)OCC(=O)N3CC(C)CC(C)C3)c2)cc1 (stereo not given)	none (no result: MEKK3 PB1 HTS, MEKK2mut PB1 HTS, MEKK2wt PB1 HTS)
O=C(NCc1ccccn1)C1CCN(Cc2cnn(-c3ccccc3)c2-n2cccc2)CC1	none | GRK2 inh confirm inactive | FAM quench CP1 inactive
CCCOc1ccc(C(=O)CCC(=O)OCC(=O)Nc2cc(C)on2)cc1	none (no result: GRK2 aptamer HTS)
CN(C)c1ccc(CNC(=O)CCS(=O)(=O)c2ccc3c(c2)n(C)c(=O)c(=O)n3C)cc1	GRK2 aptamer HTS 60 | GRK2 inh confirm inactive | FAM quench CP1 inactive | GRK2 CP2 inactive | FAM quench SP inactive
O=C(O)CCn1c(-c2ccccn2)nc2ccccc21	none | GRK2 inh confirm inactive | FAM quench CP1 inactive
CCN(CC)c1ccc(NC(=O)c2nc3nc(C)cc(C(F)F)n3n2)cc1	GRK2 aptamer HTS 48 | GRK2 inh confirm inactive | FAM quench CP1 inactive
CCc1cc2c(=O)n(CCC(C)C)c(=S)[nH]c2s1	none
N#C/C(=C\Nc1ccccc1SC(F)(F)F)c1nc(-c2ccccc2)cs1	GRK2 aptamer HTS 48 | GRK2 inh confirm inactive | FAM quench CP1 inactive
Cc1ccc(COc2ccc(/C=N/O)cc2)cc1	none
CC(C)CCNC(=O)C1CCN(c2nnc(-n3cccc3)s2)CC1	none
O=C(COC(=O)Cc1ccc(-c2ccccc2)cc1)NCc1ccc(F)cc1	none | GRK2 inh confirm inactive | FAM quench CP1 inactive
Cc1cc(OCCCn2ccnc2)ccc1[N+](=O)[O-]	none
c1ccc(CCc2ccncc2)cc1	GRK2 aptamer HTS 66 | GRK2 inh confirm inactive | FAM quench CP1 inactive
Cc1ccc(CNC(=O)CSc2nc3n[nH]c(C)c3c(=N)n2-c2cccc(C)c2)cc1	GRK2 aptamer HTS 99 | GRK2 inh confirm inactive | FAM quench CP1 inactive
Cc1ccc(C)c(OCC(=O)N(C)CC(=O)Nc2ccc(Cl)c(C(F)(F)F)c2)c1	GRK2 aptamer HTS 79 (no result: MEKK3 PB1 HTS, MEKK2mut PB1 HTS, MEKK2wt PB1 HTS) | GRK2 inh confirm inactive | FAM quench CP1 inactive
CCOC(=O)/C(C#N)=c1/s/c(=C2\C=Cc3ccccc3N2CC)c(=O)n1CC	GRK2 aptamer HTS 65.0 (no result: MEKK3 PB1 HTS, MEKK2mut PB1 HTS, MEKK2wt PB1 HTS) | GRK2 inh confirm inactive | FAM quench CP1 inactive
C/C(=N\Nc1ccc([N+](=O)[O-])cc1)c1ccc(C#N)cc1	none
Fc1ccc(-c2nnc3ccc(N4CCCC4)nn23)cc1	none
CCN(CC)CCNC(=O)c1cc2c(-c3cccc(OC)c3)nn(C)c2s1	none
FC(F)(F)c1ccc(N=Cc2sc(N3CCOCC3)nc2-c2ccccc2)cc1	none
CC(C)(C)OC1NS(=O)(=O)OCC1NCOC(Cl)(Cl)Cl (stereo not given)	none
CCc1ccc(NC(=O)COC(=O)CC2CCCC2)cc1	none (no result: MEKK3 PB1 HTS, MEKK2mut PB1 HTS, MEKK2wt PB1 HTS)
